# Source: PMC5540273 (PLoS ONE, 2017)
# Key:
# Settings in all cases: concentration: 1 μM, replicates: in singlicate; n = 1
# FYN = tested on: FYN
# GAK = tested on: GAK
# GCN2(Kin.Dom.2,S808G) = tested on: T1, GCN2(Kin.Dom.2,S808G)
# T1 construct: gene EIF2AK4
# GRK1 = tested on: GRK1
# GRK2 = tested on: T2, GRK2
# T2 construct: gene ADRBK1
# GRK3 = tested on: T3, GRK3
# T3 construct: gene ADRBK2
# GRK4 = tested on: GRK4
# GRK7 = tested on: GRK7
# GSK3A = tested on: GSK3A
# GSK3B = tested on: GSK3B
# HASPIN = tested on: T4, HASPIN
# T4 construct: gene GSG2
# HCK = tested on: HCK
# HIPK1 = tested on: HIPK1
# HIPK2 = tested on: HIPK2
# HIPK3 = tested on: HIPK3
# HIPK4 = tested on: HIPK4
# HPK1 = tested on: HPK1
# HUNK = tested on: HUNK
# ICK = tested on: ICK
# IGF1R = tested on: IGF1R
# 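Further: KINOMEscan kinase panel screen.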
Compound,%Inh (FYN) [%],%Inh (GAK) [%],"%Inh (GCN2(Kin.Dom.2,S808G)) [%]",%Inh (GRK1) [%],%Inh (GRK2) [%],%Inh (GRK3) [%],%Inh (GRK4) [%],%Inh (GRK7) [%],%Inh (GSK3A) [%],%Inh (GSK3B) [%],%Inh (HASPIN) [%],%Inh (HCK) [%],%Inh (HIPK1) [%],%Inh (HIPK2) [%],%Inh (HIPK3) [%],%Inh (HIPK4) [%],%Inh (HPK1) [%],%Inh (HUNK) [%],%Inh (ICK) [%],%Inh (IGF1R) [%]
Nc1cccc(-c2ccc3c(N)n[nH]c3c2)c1 [GSK2193613],13,44,0,0,0,55,9,0,0,96.2,90.5,0,0,0,100,0,48,23,0,8
N#CC1(c2cccc(C(=O)Nc3cccc(Oc4ccc5nc(NC(=O)C6CC6)sc5n4)c3)c2)CC1,92,0,0,12,0,0,0,0,24,0,38,98.3,6,0,0,78,40,32,0,0
Nc1ncnc2scc(-c3ccc(NC(=O)Cc4cc(F)ccc4F)cc3)c12.O=C(O)C(F)(F)F [SB-731254-M],0,26,19,24,0,0,15,29,3,24,0,66,18,23,26,2,44,0,12,0
Cl.Cl.NC(CNC(=O)c1cc(Br)c(-c2ccnc3[nH]ccc23)s1)c1ccccc1 (centres unmarked) [GSK1322949],17,85,0,3,39,70,76,75,0,3,92.6,0,65,68,73,97.3,69,0,0,0
CCNC(=O)/C=C/c1n[nH]c2cc(Sc3ccccc3C(=O)NC)ccc12,0,13,6,14,25,20,0,0,18,29,14,7,23,2,22,0,8,0,0,10
N#Cc1cnc2cc(-c3cnc(CNCCN4CCOCC4)s3)ccc2c1Nc1ccc(Oc2ccccc2)cc1 [GW664114],93.2,43,100,0,0,27,0,0,6,10,0,99,0,0,17,0,89,12,0,17
CCn1c(-c2nonc2N)nc2c(-c3ccccc3)ncc(OCCCN)c21.O=C(O)C(F)(F)F.O=C(O)C(F)(F)F [GSK260205],0,83,0,0,0,63,0,0,15,17,9,0,0,0,38,0,0,0,10,0
Cc1ccc(O)cc1Nc1ccnc2ccc(C(C)(C)C)cc12 [GW856805],96.5,61,5,28,0,28,17,37,0,28,44,93.8,20,0,28,0,0,0,37,0
Cc1ccc(-c2ccc3occ(-c4ccc(S(C)=O)cc4)c3c2)nn1 (centres unmarked),0,0,1,12,0,0,7,0,3,0,42,0,42,2,0,0,0,0,0,0
c1ccc(Oc2ccc(Nc3ccnc4cc(-c5ccc(CN6CCCCC6)o5)ccc34)cc2)nc1 [GW567143],74,79,24,0,0,8,0,0,4,8,6,79,0,0,8,0,20,0,0,15
